Assay results published in PubChem BioAssay (NCATS).
Records with an inconclusive call do not appear. Where a call stands in place of a potency, no number is given. Calls of active or inactive are those of the source. The call rests on the fitted dose curve; in most records, active means well fitted curve in the direction sought with a large enough effect; inconclusive means small, poorly fitted or top-dose-only effect, or another doubt; inactive means no such curve, though single readings can be large; an effect the other way counts as inactive or inconclusive. Positions of bridges follow the written chain, without caps; N, C: chain ends. Non-standard residues stand in square brackets, D forms with d. Residues, ends and D or L forms follow the SMILES beside them. ξ: configuration not given here. *: point of attachment. Octanoyl(6-Me) = CCC(C)CCCCC(=O)*; ξThr(3R) = C[C@@H](O)C(N)C(=O)O; dDab = NCC[C@@H](N)C(=O)O; Dab = NCC[C@H](N)C(=O)O; Nva = CCC[C@H](N)C(=O)O; Cbz = O=C(OCc1ccccc1)*

Assays:
[1] = target: Calcium and integrin-binding protein 1 (Homo sapiens) (UniProt Q99828); test: Primary qHTS for Identification of Calcium Integrin Binding Protein 1 (CIB1) Competitor (AID 1508620);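 further: GST tagged CIB1 binding a fluorescein labelled alphaIIb integrin peptide tracer; top concentration of the series differs between compounds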
How it was run: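 Fluorescence polarization competition: CIB1-GST (1 uM final) preincubated with compound 15 min at room temperature, then FITC-labeled alphaIIb peptide (100 nM final) added for another 15 min. Polarization read at Ex 480/Em 540.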

[2] = Primary qHTS for small molecule stabilizers of the endoplasmic reticulum resident proteome: Secreted ER Calcium Modulated Protein (SERCaMP) assay (AID 1508630)
How it was run: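 The SH-SY5Y reporter protocol was run at 3 concentrations up to 38.3 uM (primary) or 11 concentrations (follow-up): 16 h compound, 100 nM thapsigargin for 4 h, then extracellular luciferase luminescence.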

Calcium and integrin-binding protein 1 (Homo sapiens), sequence (Q99828 whole entry, looked up): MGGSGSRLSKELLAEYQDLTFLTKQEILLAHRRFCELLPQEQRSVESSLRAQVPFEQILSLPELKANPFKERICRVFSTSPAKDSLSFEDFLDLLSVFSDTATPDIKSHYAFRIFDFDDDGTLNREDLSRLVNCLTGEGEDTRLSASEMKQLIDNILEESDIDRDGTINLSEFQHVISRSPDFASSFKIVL

Row | Compound | Potency [1] | outcome [2] | activity change, negative = inhibition [1] | activity change, negative = inhibition [2]
1 | c1cncc(CN2CCC(n3ncc4c(N5CCOCC5)nc(-c5ccc6[nH]ccc6c5)nc43)CC2)c1 | inactive | inactive |  | 
2 | CC(=O)NCC(=O)N1[C@H]2CC[C@H]1c1cc(Nc3ncc(C(F)(F)F)c(NC4CCC4)n3)ccc12 | inactive | inactive |  | 
3 | CCC[C@H]1C[C@H](C(=O)N[C@@H]([C@@H]2O[C@@H](SC)[C@@H](O)[C@@H](O)[C@@H]2O)[C@H](C)Cl)N(C)C1 | inactive | inactive |  | 
4 | OC[C@H]1OC(O)C[C@@H](O)[C@H]1O (some centres undefined) | inactive | inactive |  | 
5 | COc1ccc(C(C)=O)c(O)c1 | inactive | inactive |  | 
6 | C[C@@]12C(=O)OC(=O)[C@@]1(C)C1CCC2O1 | inactive | inactive |  | 
7 | Cc1cc(-c2nnc3n2CCCCC3)c(C)n1-c1ccccc1 | inactive | inactive |  | 
8 | CN[C@H]1[C@@H](O)[C@@H]2O[C@@H]3O[C@H](C)CC(=O)[C@]3(O)O[C@@H]2[C@@H](NC)[C@H]1O | inactive | inactive |  | 
9 | O=C1NC(=O)C(=Cc2ccc3nccc(-c4ccncc4)c3c2)S1 | inactive | inactive |  | 
10 | O=C(Nc1cccc(Nc2ncc(Br)c(NCCc3cnc[nH]3)n2)c1)N1CCCC1 | inactive | inactive |  | 
11 | C[C@H](NC(=O)C(C#N)=Cc1cccc(Br)n1)c1ccccc1 | inactive | inactive |  | 
12 | CCN(C(=O)c1c(O)c2c(Cl)cccc2n(C)c1=O)c1ccccc1 | inactive | inactive |  | 
13 | COc1cc(C=CC(=O)CC(=O)C=Cc2ccc(O)c(OC)c2)ccc1O | inactive | inactive |  | 
14 | C#CCC(Cc1cnc2nc(N)nc(N)c2n1)c1ccc(C(=O)N[C@@H](CCC(=O)O)C(=O)O)cc1 (some centres undefined) | inactive | inactive |  | 
15 | C[C@@H]1CC[C@@]2(OC1)OC1CC3C4CC=C5CC(O)CCC5(C)C4CCC3(C)C1[C@@H]2C (some centres undefined) | inactive | inactive |  | 
16 | CC(=O)OCC(=O)[C@@]1(O)CC[C@H]2[C@@H]3CCC4=CC(=O)CC[C@]4(C)[C@@H]3C(=O)C[C@@]21C | inactive | inactive |  | 
17 | CCC(C=C[C@@H]1OC(=O)C=C[C@H]1C)=C[C@H](C)CC=CC(C)=C[C@@H](C)C(=O)[C@@H](C)[C@H](O)[C@@H](C)CC(C)=CC(=O)O |  |  | 3.68% [at 2.24 µM] (inactive) | 41.2% [at 1.51 µM] (inactive)
18 | CCCCCCCCCCCCCCCC(=O)OC[C@@H](NC(=O)C(Cl)Cl)[C@H](O)c1ccc([N+](=O)[O-])cc1 | inactive | inactive |  | 
19 | OCc1ccccc1O[C@@H]1O[C@H](CO)[C@H](O)[C@H](O)[C@H]1O | inactive | inactive |  | 
20 | COc1ccc(C=Cc2cc(OC)c(OC)c(OC)c2)cc1NC(=O)[C@H](N)CO | inactive | inactive |  | 
21 | C#C[C@]1(O)CC[C@@H]2[C@@H]3CCC4=CC(=O)CC[C@@H]4[C@H]3CC[C@@]21CC | inactive | inactive |  | 
22 | CC(=O)NC(CS)C(=O)O (centres undefined) | inactive | inactive |  | 
23 | C#C[C@]1(O)CC[C@@H]2[C@@H]3CCc4cc(O)ccc4[C@H]3CC[C@@]21C | inactive | inactive |  | 

Row | Compound | Potency [1] | outcome [2] | activity change, negative = inhibition [1] | activity change, negative = inhibition [2]
24 | COc1cc(N2CCC(C(N)=O)CC2)ccc1Nc1nc(N)c(Cl)c(Nc2ccccc2S(=O)(=O)C(C)C)n1 | inactive | inactive |  | 
25 | CC(C)(C)[C@H](NC(=O)c1ccc(N)c(Cl)c1)C(=O)N1CCC[C@@H]1C(=O)N[C@H](C#N)CC(=O)O |  |  | -8.66% [at 6.45 µM] (inactive) | 176% [at 3.88 µM] (inactive)
26 | CCN1CCN(C(=O)N[C@H](C(=O)N[C@@H]2C(=O)N3C(C(=O)O)=C(CSc4nnnn4C)CS[C@@H]23)c2ccc(O)cc2)C(=O)C1=O |  | inactive | -3.53% [at 12.4 µM] (inactive) | 
27 | C=CC(=O)Nc1ccc2ncnc(Nc3ccc(OCc4cccc(F)c4)c(Cl)c3)c2c1 | inactive | inactive |  | 
28 | C[C@@H](Cc1cc2c(c(C(N)=O)c1)N(CCCO)CC2)NCCOc1ccccc1OCC(F)(F)F | inactive | inactive |  | 
29 | CCC[C@@H](C=O)NC(=O)[C@H](CC(C)C)NC(=O)[C@H](CC(C)C)NC(=O)OCc1ccccc1 (Cbz-Leu-Leu-[Nva]-aldehyde) | inactive | inactive |  | 
30 | Cn1cc(C[C@@H](N)C(=O)O)c2ccccc21 | inactive | inactive |  | 
31 | N#Cc1c(C2CCNCC2)cc(-c2c(O)cccc2OCC2CC2)nc1N | inactive | inactive |  | 
32 | C[C@H]1[C@@H](OC(=O)CCC(=O)O)O[C@@H]2O[C@@]3(C)CC[C@@H]4[C@H](C)CC[C@@H]1[C@@]24OO3 | inactive | inactive |  | 
33 | Cc1ccc(O)c(C(CCN(C(C)C)C(C)C)c2ccccc2)c1 (centres undefined) | inactive | inactive |  | 
34 | CC(C=CC=C(C)C=CC1=C(C)CCCC1(C)C)=CC=CC=C(C)C=CC=C(C)C=CC1=C(C)CCCC1(C)C | inactive | inactive |  | 
35 | CCCCCCCCCCCCc1ccc(S(=O)(=O)Nc2nncs2)cc1 | inactive | inactive |  | 
36 | Cn1cc(C=CC(=O)c2cccc(F)c2)cc1C=CC(=O)NO | inactive | inactive |  | 
37 | NC(=O)Nc1cc(-c2ccc(CN3CCOCC3)cc2)sc1C(N)=O | inactive | inactive |  | 
38 | O=C(Nc1ccc(Oc2ccnc3[nH]ccc23)c(F)c1)c1cccn(-c2ccc(F)cc2)c1=O | inactive | inactive |  | 
39 | C[C@@H]1[C@H](C)CC[C@]2(C(=O)O)CC[C@]3(C)C(=CC[C@@H]4[C@@]5(C)C[C@@H](O)[C@H](O)[C@@](C)(CO)[C@H]5CC[C@]43C)[C@@H]12 | inactive | inactive |  | 
40 | CCCCCN=C(N)NN=Cc1c[nH]c2ccc(OC)cc12 | inactive | inactive |  | 
41 | OCCNC1CCCc2c1[nH]c1ccc(-c3ccccc3)cc21 (centres undefined) | inactive | inactive |  | 
42 | Cn1cnc2c(F)c(Nc3ccc(Br)cc3F)c(C(=O)NOCCO)cc21 | inactive | inactive |  | 
43 | Cc1nc(NC(=O)N2CCC[C@@H]2C(N)=O)sc1-c1ccnc(C(C)(C)C(F)(F)F)c1 | inactive | inactive |  | 
44 | Cc1cc(Nc2ncc3c(n2)N(C)C(=O)N(c2cc(NC(=O)c4cccc(C(F)(F)F)c4)ccc2C)C3)n(C)n1 | inactive | inactive |  | 
45 | C=Cc1c(C)c2cc3nc(cc4[nH]c(cc5nc(cc1[nH]2)C(C)=C5CCC(=O)O)c(CCC(=O)OC)c4C)[C@@]1(C)C3=CC=C(C(=O)OC)[C@H]1C(=O)OC | inactive | inactive |  | 
46 | O=C(CCCCCCC(=O)Nc1cccnc1)NO | inactive | inactive |  | 

Row | Compound | Potency [1] | outcome [2] | activity change, negative = inhibition [1] | activity change, negative = inhibition [2]
47 | c1cc(CN2CCCNCCNCCCNCC2)ccc1CN1CCCNCCNCCCNCC1 | inactive | inactive |  | 
48 | CCc1cc(C(C)=NOCc2ccc(C3CCCCC3)c(C(F)(F)F)c2)ccc1CN1CC(C(=O)O)C1 | inactive | inactive |  | 
49 | CC(C)C[C@H](NC(=O)CNC(=O)c1cc(Cl)ccc1Cl)B1OC(=O)CC(CC(=O)O)(C(=O)O)O1 (some centres undefined) | inactive | inactive |  | 
50 | CCC(C)CCCCC(=O)N[C@@H](CCN)C(=O)NC(C(=O)N[C@H](CCN)C(=O)N[C@@H]1CCNC(=O)C([C@@H](C)O)NC(=O)[C@@H](CCN)NC(=O)[C@@H](CCN)NC(=O)[C@@H](CC(C)C)NC(=O)[C@H](Cc2ccccc2)NC(=O)[C@H](CCN)NC1=O)[C@@H](C)O (stereo partly drawn) ({Octanoyl(6-Me)}-[Dab][ξThr(3R)][dDab][dDab][Dab]F[dL][dDab][dDab][ξThr(3R)]; lactam 4-C) | inactive | inactive |  | 
51 | COc1cc(OC)c(NC(=O)Nc2cc(C)on2)cc1Cl | inactive | inactive |  | 
52 | Cc1cc(O)c2c(c1)C(=O)c1cccc(O)c1C2=O | inactive | inactive |  | 
53 | CS[C@H]1SC[C@@H]2C(=O)N(C)[C@H](C(C)C)C(=O)OC[C@H](NC(=O)c3cnc4ccccc4n3)C(=O)N[C@H](C)C(=O)N(C)[C@@H]1C(=O)N(C)[C@H](C(C)C)C(=O)OC[C@H](NC(=O)c1cnc3ccccc3n1)C(=O)N[C@H](C)C(=O)N2C | inactive | inactive |  | 
54 | CC(C(C)N1CC(=O)NC(=O)C1)N1CC(=O)NC(=O)C1 (centres undefined) | inactive | inactive |  | 
55 | CC(=CC(=O)Nc1ccccc1C(=O)O)c1ccc2ccccc2c1 | inactive | inactive |  | 
56 | CC(C)(N)c1ccc(-c2nc3ccccc3nc2-c2ccccc2)cc1 | inactive | inactive |  | 
57 | C=C(C)[C@@H]1CC[C@]2(C(=O)O)CC[C@]3(C)[C@H](CC[C@@H]4[C@@]5(C)CC[C@H](O)C(C)(C)[C@@H]5CC[C@]43C)[C@@H]12 | inactive | inactive |  | 
58 | N#CC(=C(N)Sc1ccc(N)cc1)c1ccccc1C(F)(F)F | inactive | inactive |  | 
59 | c1coc(CNc2ncnc3nc[nH]c23)c1 | inactive | inactive |  | 
60 | C=CC1=C(C(=O)O)N2C(=O)[C@@H](NC(=O)C(=NO)c3csc(N)n3)[C@H]2SC1 | inactive | inactive |  | 
61 | C[C@@H]1C(=O)O[C@H]2CC34[C@H]5C[C@@H](C(C)(C)C)C36[C@H](OC(=O)[C@@H]6O)O[C@@]4(C(=O)O5)[C@]21O (some centres undefined) | inactive | inactive |  | 
62 | CC[C@@]1([C@@H]2O[C@@H]([C@H]3O[C@@](O)(CO)[C@H](C)C[C@H]3C)C[C@H]2C)CC[C@H]([C@]2(C)CC[C@]3(C[C@H](O)[C@@H](C)[C@@H]([C@@H](C)[C@@H](OC)[C@H](C)C(=O)O)O3)O2)O1 | inactive | inactive |  | 
63 | c1ccc(CNc2nc(NCc3ccccc3)c3ccccc3n2)cc1 | inactive | inactive |  | 
64 | C[C@@H](Oc1ccc2[nH]nc(C=Cc3cnn(CCO)c3)c2c1)c1c(Cl)cncc1Cl | inactive | inactive |  | 
65 | CC[C@]12C=CCN3CC[C@@]4(c5cc([C@@]6(C(=O)OC)C[C@H]7C[C@@H](C(C)(F)F)CN(Cc8c6[nH]c6ccccc86)C7)c(OC)cc5N(C)[C@H]4[C@@](O)(C(=O)OC)[C@H]1OC(C)=O)[C@@H]32 | inactive | inactive |  | 
66 | O=C(C[C@@H]1CC=CCCC(=O)O[C@H](c2ccccc2)CNC1=O)NCc1ccc(Cl)cc1 | inactive | inactive |  | 
67 | CC(C)NC[C@@H](C(=O)N1CCN(c2ncnc3c2[C@H](C)C[C@H]3O)CC1)c1ccc(Cl)cc1 | inactive | inactive |  | 
